High-throughput results: PubChem BioAssay, National Center for Advancing Translational Sciences (NCATS)
Most compounds without a hit are left out; they make up all but 20% or so of the library.
Pf growth 96h = Primary qHTS for delayed death inhibitors of the malarial parasite plastid, 96 hour incubation | Potency, µM (titrated, usually from 28.7 µM), for the others: at the top dose activity change, negative = inhibition, most hits filed as inhibitors | 320,000 tested, 6.9% active | P. falciparum luciferase reporter growth, 96 h; note: potency is the fitted concentration of half-maximal effect; % is set by controls: 0 for no effect and ±100 for the full control effect
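Erythrocytes infected with luciferase-expressing P. falciparum were dispensed at 2% hematocrit and 0.05% parasitemia (final), then incubated with compounds 96 hours at 37 C in 5% CO2. Luminescence after detection reagent addition reported growth.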
HCMV antiviral = qHTS Assay for inhibitors of the human cytomegalovirus (HCMV) | 410,000 tested, 4.5% active | AID 1259415, 2018 | HFF cells, HCMV-luciferase reporter, 72 h; stronger effect = lower value | activity change, negative = inhibition, % at 57.5 µM; in the data active = activity change below about -60%; inconclusive = no clear call, values can overlap the other calls; inactive = above about -39%; note: % is set by controls: 0 for no effect and ±100 for the full control effect
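Compounds were evaluated in HFFs infected with an HCMV luciferase reporter virus (MOI 1 PFU/cell). Luciferase in lysates collected 72 h post infection served as the replication measure.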
Cycloheximide cs = Cycloheximide Counterscreen for Small Molecule Inhibitors of Shiga Toxin; AID 2314, 2010; max response, %; cell reporter, cycloheximide protein synthesis inhibition counterscreen; 300,000 tested, 12% active; in the data active = max response mostly above about 13%, no sharp cut-off; inactive = mostly below about 14%; note: read at 38.3 µM for the half of the compounds with a filed dose; 0% is about no effect
Shiga inhibitor = A qHTS for Small Molecule Inhibitors of Shiga Toxin; Vero cells, Shiga toxin protein synthesis inhibition reporter; inhibition, % at 38.7 µM; 290,000 tested, 9.2% active; in the data active = inhibition mostly above about 28%, no sharp cut-off; inactive = mostly below about 43%; note: 0% is about no effect
Pf growth 48h = Primary qHTS for delayed death inhibitors of the malarial parasite plastid, 48 hour incubation. AID 504832, 2011. 310,000 tested, 5.9% active. Potency, µM (doses to about 28.7 µM), inactives show at the top dose activity change, negative = inhibition, usual class: inhibitors. P. falciparum luciferase growth in erythrocytes, 48 h; note: potency is the fitted concentration of half-maximal effect; % is set by controls: 0 for no effect and ±100 for the full control effect
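Luminescence readout; reporter = integrated firefly luciferase in P. falciparum. RBC culture at 2% hematocrit, 0.1% parasitemia final, 37 C/5% CO2; decreased signal taken as growth inhibition.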
* marks the source's active call; other numbers are inactive results; i = inactive; ? = inconclusive; · = not tested or not shown. Unless noted, calls come from the whole dose curve; as a rule, active = well fitted inhibition curve with a large enough effect; inconclusive = small, poorly fitted or top-dose-only effect, or another doubt; inactive = no such curve, though single readings can be large or run the other way.

SMILES | Pf growth 96h | HCMV antiviral | Cycloheximide cs | Shiga inhibitor | Pf growth 48h
O=[N+]([O-])c1ccc(/C=N/n2c(CO)nc3ccccc32)s1 | ? | -68.9* | -6.4 | -10.9 | 4.65µM*
COc1cccc(NC(=O)CN2C(=O)NC(Cc3c[nH]c4ccccc34)C2=O)c1 (centres undefined) | · | 15.7 | · | · | ·
CCCn1c(CCCNC(=O)c2ccccc2OC)nc2ccccc21 | · | -7.3 | · | · | ·
CC(C)(C)C(=O)Nc1ccc(Sc2ccc([N+](=O)[O-])cc2)cc1 | 2.33µM* | -30.2 | 2.4 | -1.0 | ?
CCOc1ccc(NC(=O)c2ccc(NC(=O)c3ccc(CN4CCOCC4)cc3)cc2)cc1 | 11.6% | ? | 6.0 | 31.6 | -16.6%
CC(=O)c1cccc(NC(=O)COC(=O)c2cccs2)c1 | -16.6% | -25.2 | 59.0* | 69.2* | -5.5%
COc1ccc(CC(C)Nc2cccc(SC)c2)cc1 (centres undefined) | 8.28µM* | 43.0 | -2.8 | -3.3 | -1.9%
COc1ccc(-c2noc(-c3ccc(Cl)cc3[N+](=O)[O-])n2)cc1OC | -21.1% | 67.5 | 16.3* | 15.6 | 57.5%
O=C(NC1CCN(S(=O)(=O)c2cccc(F)c2)CC1)c1cccc(F)c1 | 0.0% | -16.8 | -1.0 | -1.0 | -4.7%
Cc1[nH][nH]c(=O)c1C(c1ccc(-c2ccc(C(=O)O)cc2)o1)c1c(C)[nH][nH]c1=O | -15.1% | -61.8* | 7.2 | 29.0 | ?
CCOC(=O)N1CCC(N2C(=O)c3ccccc3C2Nc2cc(OC)c(OC)c(OC)c2)CC1 (centres undefined) | ? | -17.1 | -2.7 | -1.7 | ?
CC1(C(=O)Nc2ccc3nc[nH]c3c2)CCN1C(=O)C1(c2ccccc2)CCCC1 (centres undefined) | · | -19.7 | · | · | ·
CC(C)(C)c1ccc(C(=O)NCC(=O)NNC(=O)c2ccccc2O)cc1 | 30.3% | -4.5 | · | · | 17.3%
O=C(Nc1ccc(Oc2ccc(NC(=O)Nc3ccccc3Cl)cc2)cc1)Nc1ccccc1Cl | 1.47µM* | -62.4* | 33.9 | 33.5 | 1.85µM*
C#CCOCCOCCOCCNc1nc(N2CCN(C(=O)CCCCCCCCCCNC(=O)[C@H]([C@@H](C)CC)n3cc(CCCCCN)nn3)CC2)nc(N2CCN(C(=O)CCCCCCCCCCNC(=O)[C@H]([C@@H](C)CC)n3cc(CCCCN=C(N)N)nn3)CC2)n1 | 2.94µM* | · | · | · | ?
COc1ccc(C2=NOC(C(=O)NCCCn3ccnc3)C2)cc1 (centres undefined) | ? | -3.1 | -0.6 | -11.1 | ·
O=C(Cn1c(-c2ccccc2)c[n+]2ccsc12)c1ccc([N+](=O)[O-])cc1 | ? | -99.5* | 20.9* | 70.5* | 10.9%
COc1cccc(-c2nnc(SCc3nc4ccccc4s3)n2C)c1 | ? | 35.7 | 23.8* | 15.8 | ·
CCn1ccc(C(=O)Nc2ncc(C)s2)n1 | -14.9% | 41.9 | 27.7* | 56.9* | 24.2%
CC(=O)c1c(C)[nH]c(C(=O)Nc2cc(C)ccc2C)c1C | 1.7% | -0.3 | -2.6 | -13.8 | ·
COc1ccc(-c2noc(Cc3cccs3)n2)cc1 | 45.5% | 37.2 | 32.0* | 82.2* | 106.3%
O=C(O)CCC(=O)Nc1ccc(-n2ccc(C(F)(F)F)n2)cc1 | 58.3% | 6.8 | 24.7* | 42.0* | 1.65µM*
CCN(CC)C(=O)c1ccc2c(=O)n(Cc3cccc(Br)c3)c(=S)[nH]c2c1 | -3.1% | -37.4 | -2.4 | -11.8 | ?
Cn1c(-c2ccc(F)cc2)cnc1NCc1cccc(F)c1 | -56.6% | 32.3 | 18.5 | 44.7 | 5.0%
CC(OC(=O)CSc1ccc(F)cc1)C(=O)NC1(C#N)CCCCC1 (centres undefined) | 27.3% | 2.7 | 7.3* | 18.0 | 9.4%
SMILES | Pf growth 96h | HCMV antiviral | Cycloheximide cs | Shiga inhibitor | Pf growth 48h
Cc1cc2nc(N(Cc3cccnc3)C(=O)c3ccc(Cl)s3)sc2cc1C | · | 139.4 | · | · | ·
CC(=O)Oc1ccc(Cn2c(C)c(C(=O)NCc3ccc4c(c3)OCCO4)sc2=O)cc1 | · | 14.0 | · | · | ·
CC(=NNC(=O)CSc1nc2ccccc2o1)c1ccco1 | · | 48.6 | · | · | ·
Cc1ccc(CNc2nc3ccccc3s2)s1 | ? | 54.1 | -2.7 | -31.4 | 183.7%
COc1cccc(Cn2c(Oc3cccc(C)c3)nc3c2c(=O)n(C)c(=O)n3C)c1 | 17.2% | 22.8 | -2.5 | -3.3 | ?
CCN(c1ccccc1C)S(=O)(=O)c1cc2c3c(c1)CCC(=O)N3CCC2 | -2.7% | 0.0 | -2.6 | -6.3 | ?
COc1ccc(CNC(=O)C(c2ccncc2)N(C(=O)Cc2cccs2)c2ccccc2)cc1 (centres undefined) | 13.1µM* | 1.4 | -1.0 | -7.9 | 6.2%
